The full list was thinned out, with hits kept by preference.
TDP1 cell CPT: qHTS for Inhibitors of human tyrosyl-DNA phosphodiesterase 1 (TDP1): qHTS in cells in presence of CPT; chicken DT40 Tdp1-/-;hTDP1 cells + 20 nM CPT, ATP luminescence, 48 h; Potency, µM (top dose mostly 46.2 µM), most hits filed as inhibitors; hit rate 12% among 420,000; AID 686979, 2013; further: nearly all actives have a fitted effect of over 55% in size
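Chicken DT40 Tdp1-/- cells stably complemented with human TDP1 were seeded at 400 cells/well in medium containing 20 nM camptothecin, exposed to pin-transferred compounds, and grown at 37 °C for at least 48 hr. Viability was read as ATP luminescence.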
HT1080 IDH1KD tx: qHTS for induction of synthetic lethality in tumor cells producing 2HG: qHTS for the HT-1080-IDH1KD cell line. HT-1080 IDH1 knockdown viability, ATP luminescence, 48 h. Potency, µM (highest dose often 46.1 µM), usual class: cytotoxic. hit rate 2% among 360,000. AID 686971, 2013
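Assay cells: HT-1080 with IDH1 knockdown, 750 per well, RPMI/5% FBS. Exposure: 48 h at 37 °C following 2 h pre-incubation. Read: CellTiter-Glo luminescence; fitted concentration-response, curve class assigned.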
DT40 TDP1 no CPT: qHTS for Inhibitors of human tyrosyl-DNA phosphodiesterase 1 (TDP1): qHTS in cells in absence of CPT; DT40 Tdp1-/- hTDP1 cells, no CPT, ATP luminescence, 48 h; Potency, µM (highest dose often 46.2 µM), actives largely listed as inhibitors; hit rate 15% among 420,000; AID 686978, 2013; further: nearly all actives have a fitted effect of over 55% in size
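Cells were dispensed at 400 per well, compounds added by pin tool, plates incubated ≥48 hr at 37 °C, then CellTiter-Glo added for 30 min at room temperature before luminescence reading. Line: DT40 Tdp1-/- complemented with hTDP1; camptothecin omitted.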
IL1B secr inh: qHTS for Inhibitors of Inflammasome Signaling: IL-1-beta AlphaLISA Primary Screen. activity change, % at 57.5 µM. THP-1 LPS/ATP IL-1B secretion, AlphaLISA, 16 h; stronger effect = lower value. hit rate 4.7% among 360,000. AID 743279, 2014; in the data active means activity change below about -50%; inconclusive means mostly about -30% to -49%
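Secreted IL-1B measured by AlphaLISA bead assay after 16 h compound exposure of THP-1 cells; compounds (final up to 57.5 uM) added 1 h before LPS (250 ng/mL) and ATP (1.25 mM) stimulation; lower signal means less secretion.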
HT1080-NT tox: qHTS for induction of synthetic lethality in tumor cells producing 2HG: qHTS for the HT-1080-NT fibrosarcoma cell line | Potency, µM (top dose mostly 46.1 µM), usual class: cytotoxic | hit rate 1.6% among 360,000 | HT-1080-NT fibrosarcoma viability, CellTiter-Glo ATP luminescence, 48 h;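 further: NT is the 2HG producing partner of a matched IDH1 knockdown line; nearly all actives have a fitted effect of over 55% in size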
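HT-1080-NT; 750 cells/well; 5% FBS RPMI; 48 h compound, 37 degrees C; CellTiter-Glo luminescence; curve fitting and curve-class assignment.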
12-LOX inh: Primary qHTS assay for inhibitors of human arachidonate 12S-lipoxygenase (ALOX12): Round 2 | Polyunsaturated fatty acid lipoxygenase ALOX12 (Homo sapiens), P18054 | purified 12hLO, xylenol orange hydroperoxide absorbance | Potency, µM (doses to about 108 µM), actives largely listed as inhibitors | hit rate 1.1% among 580,000 | AID 1671190, 2021
Target sequence (P18054 whole entry, looked up): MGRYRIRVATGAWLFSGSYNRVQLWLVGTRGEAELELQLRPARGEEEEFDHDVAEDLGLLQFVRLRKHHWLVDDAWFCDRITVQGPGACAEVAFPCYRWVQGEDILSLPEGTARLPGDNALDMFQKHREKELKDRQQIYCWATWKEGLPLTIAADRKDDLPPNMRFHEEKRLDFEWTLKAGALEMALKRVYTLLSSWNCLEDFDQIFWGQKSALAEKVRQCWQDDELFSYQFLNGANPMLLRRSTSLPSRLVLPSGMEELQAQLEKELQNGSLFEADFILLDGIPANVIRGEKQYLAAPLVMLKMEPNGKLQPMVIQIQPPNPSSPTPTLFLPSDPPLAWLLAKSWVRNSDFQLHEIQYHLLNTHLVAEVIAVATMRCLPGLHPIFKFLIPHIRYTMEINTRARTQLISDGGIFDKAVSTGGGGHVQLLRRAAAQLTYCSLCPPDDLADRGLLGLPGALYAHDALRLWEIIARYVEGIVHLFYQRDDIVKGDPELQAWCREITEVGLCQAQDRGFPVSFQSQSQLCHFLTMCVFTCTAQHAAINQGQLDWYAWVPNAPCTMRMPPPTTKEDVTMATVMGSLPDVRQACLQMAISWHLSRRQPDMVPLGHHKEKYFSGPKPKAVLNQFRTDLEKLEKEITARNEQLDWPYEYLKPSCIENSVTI
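Purified human 12hLO (150 nM final) in 25 mM Hepes, 0.01% Triton X-100, pH 7.0 was preincubated 15 min at room temperature with compound. Then 40 uM arachidonic acid was added, 30 min. Hydroperoxide was read by Fe-XO absorbance ratio 573/405 nm.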
Hits are given with their value. Unless noted, the call rests on the fitted dose curve; in most records, active means well fitted curve in the direction sought with a large enough effect; inconclusive means small, poorly fitted or top-dose-only effect, or another doubt; inactive means no such curve, though single readings can be large; an effect the other way counts as inactive or inconclusive.

`COc1ccc(S(=O)(=O)N2CCN(C(=O)c3ccccc3Cc3ccccc3)CC2)cc1OC` gave TDP1 cell CPT inconclusive, HT1080 IDH1KD tx inactive, DT40 TDP1 no CPT 23µM, IL1B secr inh inactive, HT1080-NT tox inactive and 12-LOX inh inactive.
For COCCNC(=O)c1ccc2c(c1)nc(C)n2-c1cccc(F)c1 the results were TDP1 cell CPT inactive, HT1080 IDH1KD tx inactive, DT40 TDP1 no CPT inactive, IL1B secr inh inactive, HT1080-NT tox inactive and 12-LOX inh inactive.
`N#C/C(=C\c1cccs1)C(=O)Nc1nccs1` gave TDP1 cell CPT inconclusive, HT1080 IDH1KD tx inactive, DT40 TDP1 no CPT 2.9µM, IL1B secr inh inactive, HT1080-NT tox inactive and 12-LOX inh inactive.
For CC1(C)CC(=O)C2=C(C1)NC(SCC(=O)Nc1ccccc1)=C(C#N)C2c1ccco1 (stereo not drawn) the results were TDP1 cell CPT inconclusive, HT1080 IDH1KD tx inactive, DT40 TDP1 no CPT inconclusive, IL1B secr inh inconclusive, HT1080-NT tox inactive and 12-LOX inh inactive.
Screening Cc1cnc(NC(=O)CCc2ccccc2)s1 returned TDP1 cell CPT 16µM, HT1080 IDH1KD tx inconclusive, DT40 TDP1 no CPT 8.2µM, IL1B secr inh inactive, HT1080-NT tox inconclusive and 12-LOX inh inactive.
For Cc1ccc(Cl)cc1NC(=O)C(C)N(C)Cc1ccc2c(c1)OCCO2 (stereo not drawn) the results were 12-LOX inh inactive.
For CN(C)CCNCc1ccc(-c2ccccc2)o1 the results were 12-LOX inh inactive.
For Cc1ccc(C)c(N2CCN(C(=O)c3cccn3-c3nnc(N4CCCCC4)s3)CC2)c1 the results were TDP1 cell CPT inconclusive, DT40 TDP1 no CPT 15µM and 12-LOX inh inactive.
COc1cc(CN2CCN(C(c3ccccc3)c3ccccc3)CC2)cc(OC)c1OC was read as TDP1 cell CPT 8.2µM, HT1080 IDH1KD tx inconclusive, DT40 TDP1 no CPT 3.3µM, IL1B secr inh inactive, HT1080-NT tox inactive and 12-LOX inh inconclusive.
For O=C(NCCc1ccc(F)cc1)Nc1ccc([N+](=O)[O-])cc1 the results were TDP1 cell CPT 29µM, HT1080 IDH1KD tx inconclusive, DT40 TDP1 no CPT 16µM, IL1B secr inh -100, HT1080-NT tox inconclusive and 12-LOX inh inactive.
`FC(F)(F)c1cccc(NC(=S)Nc2ccc(Cl)c(Cl)c2)c1` gave TDP1 cell CPT inconclusive, HT1080 IDH1KD tx inconclusive, DT40 TDP1 no CPT 13µM, IL1B secr inh -86.8, HT1080-NT tox inconclusive and 12-LOX inh inactive.
`O=C(O)c1c[nH]c2ncccc12` gave 12-LOX inh inactive.
For CN(C)C(=S)NCc1ccccc1 the results were TDP1 cell CPT 23µM, HT1080 IDH1KD tx inactive, DT40 TDP1 no CPT 10µM, IL1B secr inh inactive, HT1080-NT tox inactive and 12-LOX inh inactive.
`CC(C)(C)c1ccc(C(=O)N2CCN(c3nc4ccccc4o3)CC2)cc1` gave TDP1 cell CPT 9.2µM, HT1080 IDH1KD tx inactive, DT40 TDP1 no CPT 6.5µM, IL1B secr inh inactive, HT1080-NT tox inactive and 12-LOX inh inactive.
`O=C(NNC(=O)c1ccc2ccccc2c1O)NC1CCCCC1` gave TDP1 cell CPT inactive, HT1080 IDH1KD tx inactive, DT40 TDP1 no CPT inactive, IL1B secr inh inactive, HT1080-NT tox inactive and 12-LOX inh inactive.
For CC1CCC(NC(=O)c2csc3c2CCCCC3)CC1 (stereo not drawn) the results were 12-LOX inh inactive.
`S=c1[nH]nc(COc2ccccc2)n1Cc1ccccc1` gave TDP1 cell CPT inconclusive, HT1080 IDH1KD tx inactive, DT40 TDP1 no CPT inconclusive, IL1B secr inh inactive, HT1080-NT tox inactive and 12-LOX inh inconclusive.
`CC1=CC(=O)C=C(C)C1=NOc1ccccc1[N+](=O)[O-]` gave TDP1 cell CPT 1.3µM, HT1080 IDH1KD tx inactive, DT40 TDP1 no CPT 2.1µM, IL1B secr inh inconclusive, HT1080-NT tox inactive and 12-LOX inh inactive.
O=C(CS(=O)(=O)c1nc(-c2ccc(Cl)cc2)cn1-c1ccccc1)Nc1cccc(Cl)c1 was read as TDP1 cell CPT 23µM, DT40 TDP1 no CPT inconclusive and 12-LOX inh inactive.
Screening Cc1cccc(NC(=O)c2sc(-n3nc(C)c(CCC(C)C)c3C)nc2C)c1C returned TDP1 cell CPT inconclusive, DT40 TDP1 no CPT 20.6µM and 12-LOX inh inactive.
For Cc1cccc2sc(N(CCCN(C)C)C(=O)COc3ccccc3)nc12 the results were TDP1 cell CPT inactive, DT40 TDP1 no CPT inactive and 12-LOX inh inactive.
Screening CC(=O)Nc1ccc2nc(NC(=O)CS(=O)(=O)c3ccc(C)cc3)sc2c1 returned TDP1 cell CPT inactive, DT40 TDP1 no CPT inconclusive and 12-LOX inh inconclusive.
`NC(=O)C1CCN(CC(=O)Nc2cccc(Cl)c2)CC1` gave 12-LOX inh inactive.
For CCCCC(=O)Nc1nc(-c2ccc(S(=O)(=O)N3CCOCC3)cc2)cs1 the results were TDP1 cell CPT inconclusive, HT1080 IDH1KD tx inactive, DT40 TDP1 no CPT 18.4µM, IL1B secr inh inactive, HT1080-NT tox inconclusive and 12-LOX inh inactive.
Screening Cc1cccc2cc(CN(Cc3ccc(F)cc3)C(=O)N(C)C)c3nnnn3c12 returned TDP1 cell CPT 23µM, HT1080 IDH1KD tx inactive, DT40 TDP1 no CPT 21µM, IL1B secr inh inactive, HT1080-NT tox inactive and 12-LOX inh inactive.
Screening COc1ccc(CN(C)CC(=O)Nc2cc3oc4ccccc4c3cc2OC)c(OC)c1 returned TDP1 cell CPT 13µM, HT1080 IDH1KD tx inactive, DT40 TDP1 no CPT 10µM, IL1B secr inh inactive, HT1080-NT tox inactive and 12-LOX inh inactive.
